Only some compounds are listed: those with a hit (about 11% of all), similar ones and a draw of the others.
HTT ATP protect – qHTS Multiplex Assay to Identify Dual Action Probes in a Cell Model of Huntington: Cytoprotection (ATP) | 0.14% of 230,000 active | PC12 HTT-Q103 induced, cytoprotection, ATP luminescence, 40 h | AID 1471, 2008 | Potency, µM (doses to about 56.4 µM), most hits filed as activators; also: nearly all actives have a fitted effect of over 45% in size
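Cells were plated at 1500 per well in phenol red-free DMEM with 5% equine and 5% calf serum. Tebufenozide (100 nM final) and compounds were added, then ATPlite reagent, and luminescence was read.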
HTT aggregate – qHTS Multiplex Assay to Identify Dual Action Probes in a Cell Model of Huntington: Aggregate Formation (GFP); PC12 HttQ103-GFP aggregates, Acumen cytometry, 40 h; Potency, µM (highest dose often 46.1 µM), most hits filed as inhibitors; 1.1% of 220,000 active; AID 1688, 2009; also: nearly all actives have a fitted effect of over 60% in size
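Ecdysone-promoter PC12 model expressing HTT exon 1 Q103 fused to GFP, induced by tebufenozide at 100 nM final. Compounds titrated; aggregates sized 1–25 µm scored on a 488 nm laser cytometer.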
HPGD block – qHTS Assay for Inhibitors of HPGD (15-Hydroxyprostaglandin Dehydrogenase); purified HPGD, NADH fluorescence kinetic, PGE2 substrate; Potency, µM, most hits filed as inhibitors; 4.3% of 150,000 active; active = well fitted inhibition curve with a large enough effect, not every such curve was filed as active; inconclusive = small, poorly fitted or top-dose-only effect, or another doubt; inactive = no such curve, though single readings can be large or run the other way
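20 nM HPGD preincubated 15 min at room temperature with compound in 50 mM Tris-HCl pH 8, 0.01% Tween 20. Started with 1 mM NAD+ and 30 uM prostaglandin E2; NADH fluorescence (360/450 nm) read 5 times over 30-s intervals, last minus first.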
RGS12 GoLoco inh – qHTS Assay for Inhibitors of RGS12 GoLoco Motif Activity (Red Fluorophore) | Gai1:RGS12 GoLoco peptide FP, rhodamine, 10 min | Potency, µM (doses to about 61.6 µM), actives largely listed as inhibitors | 0.44% of 230,000 active | AID 880, 2007; active = well fitted inhibition curve with a large enough effect, not every such curve was filed as active; inactive = no such curve, though single readings can be large or run the other way; also: nearly all actives have a fitted effect of over 30% in size
Target sequence (P63096 whole entry, looked up): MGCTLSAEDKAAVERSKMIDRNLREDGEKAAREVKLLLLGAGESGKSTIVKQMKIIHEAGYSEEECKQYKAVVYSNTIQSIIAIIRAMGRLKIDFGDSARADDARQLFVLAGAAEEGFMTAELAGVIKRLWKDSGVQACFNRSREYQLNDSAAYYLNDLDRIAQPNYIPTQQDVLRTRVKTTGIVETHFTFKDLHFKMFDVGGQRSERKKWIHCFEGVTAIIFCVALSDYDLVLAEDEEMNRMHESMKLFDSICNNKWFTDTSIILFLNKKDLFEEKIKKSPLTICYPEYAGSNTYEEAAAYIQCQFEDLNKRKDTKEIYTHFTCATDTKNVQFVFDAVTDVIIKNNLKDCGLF
ALDH1A1 block – qHTS Assay for Inhibitors of Aldehyde Dehydrogenase 1 (ALDH1A1); Aldehyde dehydrogenase 1A1 (Homo sapiens), P00352; Purified ALDH1A1, NADH fluorescence, propionaldehyde substrate; Potency, µM (series often up to 75.3 µM), most hits filed as inhibitors; 7.3% of 220,000 active; active = well fitted inhibition curve with a large enough effect, not every such curve was filed as active; inconclusive = small, poorly fitted or top-dose-only effect, or another doubt; inactive = no such curve, though single readings can be large or run the other way
PNC assembly inh – High Content Assay for Compounds that inhibit the Assembly of the Perinucleolar Compartment; AID 2417, 2010; PC3M PTB-GFP, PNC prevalence imaging, 16 h; active compounds read low; activity change (PNC), negative = inhibition, % at 10 µM; 3.1% of 140,000 active;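 active = readout at or below -70, meaning at least 70% loss of cells showing the perinucleolar compartment, a nuclear body marking cancer cells; inconclusive = readout between -30 and a set limit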
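PC3M cells stably expressing PTB-GFP, 750–1000 cells/well, treated 16 h at 37 °C with compound (23 nl of library stock), in duplicate. After paraformaldehyde fixation and Hoechst stain, imaged at 20x; PNC prevalence scored by image analysis.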
Hits are given with their value; n = inactive; u = inconclusive; x = no result given; [ ] = another dose, or the depositor's remark. Unless noted, calls follow the shape of the dose curve; as a rule, active = well fitted curve in the direction sought with a large enough effect; inconclusive = small, poorly fitted or top-dose-only effect, or another doubt; inactive = no such curve, though single readings can be large; an effect the other way counts as inactive or inconclusive.

SMILES	HTT ATP protect	HTT aggregate	HPGD block	RGS12 GoLoco inh	ALDH1A1 block	PNC assembly inh
N#C/C(=C\c1c[nH]c2ccccc12)c1nnc2n1CCCCC2	n[10 µM]	u	12.6µM	n	n	n
COC(=O)C(CC(C)C)NC(=O)C(N)Cc1ccccc1 (configuration not stated)	n	n	n	n	n	n
COC(=O)c1ccc(N2CCCCC2)c(NS(=O)(=O)c2ccc(C)cc2)c1	n	n	n	n	7.94µM	n
CN1CCN(S(=O)(=O)c2ccc(NCc3ccc4c(c3)OCO4)nc2)CC1	n[10 µM]	n[9.22 µM]	x	n	x	x
COc1ccc(C(c2nnnn2CC2CCCO2)N2CCN(c3ccc(F)cc3)CC2)cc1 (configuration not stated)	n	n	n	n	n	-85.9
Nc1ccc(Oc2ccc([N+](=O)[O-])cc2[N+](=O)[O-])cc1	n	n[1.84 µM]	n	n	u	n
CC(C)=CCC/C(C)=C/COc1ccc2ccc(=O)oc2c1	n	n[9.22 µM]	u	n	u	x
COc1ccc(/C=N\NC(=O)c2cc(O)c(O)c(O)c2)cc1CN1CCN(c2ccc(F)cc2)CC1	n[10 µM]	n	n	n	13µM	n
O=C(c1ccc(Cl)cc1)c1cnc(-c2ccccc2)s1	n	n	n	n	n	n
C/C(=N\S(=O)(=O)c1ccc(C)cc1)N1CCN(S(=O)(=O)c2ccccc2)C1	u	n	n	n	4µM	n
C[N+]1(CCCCCCC(=O)/C=N/O)CCCCCC1	n	n	n	13µM	n	u
COc1cccc(C2=CC(c3cccc(OC)c3OC)n3nnnc3N2)c1 (configuration not stated)	n	n	n	n	u	-86.6
CC1=NN(c2ccccc2)C(=O)/C1=C\N1CC(C)OC(C)C1 (configuration not stated)	n	n	n	n	25µM	n
O=C(N/N=C/c1ccc([N+](=O)[O-])o1)c1ccncc1	n[10 µM]	n[9.22 µM]	x	n	n	x
O=C(Nc1cccnc1)c1ccccc1-c1nc(-c2ccccc2F)no1	n	n[9.22 µM]	n	n	11µM	n
O=C(NC1CCCCC1)c1cc([N+](=O)[O-])ccc1N1CCCCC1	n[10 µM]	n	n	n	13µM	n
COc1cccc(C2=CC(c3ccccc3)n3ncnc3N2)c1 (configuration not stated)	n	n	u	n	u	n
CCC(C)(C(=O)NC1CCCCC1)N(C(=O)c1ccccn1)c1ccccc1 (configuration not stated)	n	n[9.22 µM]	n	n	n	n
CC1(C)c2ssc(=S)c2-c2ccccc2N1C(=O)c1ccco1	n[10 µM]	n	n	n	n	n
Cc1ccccc1/C=C/c1cc[n+](C)cc1	n	n	x	22.4µM	n	x
CCc1nc(SCC(=O)c2c[nH]c3ccccc23)n[nH]1	n	n	x	n	n	x
COc1ccc(CNc2ccnc(-c3ccc4c(c3)OCO4)n2)c(OC)c1	n	x	x	n	n	x
CCOC(=O)C1=C(C)N(c2ccccc2)C(=O)/C1=C\c1ccco1	n[10 µM]	n	n	n	11µM	u
COc1ccccc1CN(Cc1nc2ccccc2c(=O)[nH]1)S(=O)(=O)c1ccc2ccccc2c1	n[10 µM]	n	n	n	u	n
CCC1CCCCN1C(=O)CSc1nnc(-c2c[nH]c3ccccc23)o1 (configuration not stated)	n[10 µM]	n	n	n	13µM	n
CC(=NC1CCCC1)c1c(C)[nH]n(-c2nc3ccccc3s2)c1=O	n	n	n	n	14µM	n
Cc1ccsc1/C=N/N1CCN(Cc2ccccc2)CC1	n[10 µM]	n	x	n	15.8µM	x

Assay outcomes from PubChem.
